This is an account of results in ChEMBL document CHEMBL3988442, “University of Dundee, Small-Polar-MMV Screening Library” (2021).

The target in assay [1] is T1, Aspartate--tRNA(Asp/Asn) ligase (Mycobacterium tuberculosis (strain ATCC 25618 / H37Rv)) (UniProt P9WFW3). Note: in the data most compounds retested in dose-response had high values.
T1 sequence (whole entry): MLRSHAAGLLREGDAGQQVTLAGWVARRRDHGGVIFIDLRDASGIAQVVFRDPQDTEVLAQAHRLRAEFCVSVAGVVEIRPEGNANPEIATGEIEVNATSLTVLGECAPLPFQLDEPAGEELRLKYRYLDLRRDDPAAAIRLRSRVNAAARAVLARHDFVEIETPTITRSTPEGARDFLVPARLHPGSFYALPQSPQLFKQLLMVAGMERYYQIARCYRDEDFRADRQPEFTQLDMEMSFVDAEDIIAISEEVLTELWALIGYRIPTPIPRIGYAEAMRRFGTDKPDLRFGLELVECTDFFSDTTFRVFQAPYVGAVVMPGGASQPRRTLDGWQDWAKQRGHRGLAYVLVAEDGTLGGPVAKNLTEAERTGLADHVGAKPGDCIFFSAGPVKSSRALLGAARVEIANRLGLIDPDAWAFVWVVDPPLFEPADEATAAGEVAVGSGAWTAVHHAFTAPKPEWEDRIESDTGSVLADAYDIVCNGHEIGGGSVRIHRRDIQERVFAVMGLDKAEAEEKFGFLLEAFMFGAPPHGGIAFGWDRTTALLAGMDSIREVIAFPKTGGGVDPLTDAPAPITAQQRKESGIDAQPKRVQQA
Description: Assay for Asp RNA synthetase-1 from Mycobacterium tuberculosis. Format: functional. Set-up: scale not given: direction of the effect not stated beside the values. Particulars: 30 µM.

Assay [2] concerns the target Shiga toxin 2 (Escherichia coli O157:H7) (UniProt P09385+P09386). Description: E. coli 0.157:H7 Shiga Toxin SOP - stx2 screening assay. It is filed as functional. Set-up: scale not given: direction of the effect not stated beside the values. Particulars: 30 µM.

Turning to `CCC1=N[C@@]2(CC[C@@H]3CN(Cc4ccc(Cl)cc4)C[C@@H]32)C(=O)N1C`, the results for the Percent Effect in assay [1] and in assay [2] were 3.65% and 3.45%, respectively.

On to `O=C(NCc1ccccc1)[C@H]1C[C@@H]2CN(S(=O)(=O)C3CC3)C[C@H]1O2`, for which the Percent Effect amounted to 6.82% in assay [1] and 2.32% in assay [2].

Take `N#Cc1ccc(OC2CCN(C(=O)c3ccc4c(c3)OCO4)CC2)nc1`: the Percent Effect in assay [1] is -8.83%; in assay [2], -32.6%.

As to `O=C(NCC(Cc1cccc(F)c1)N1CCCC1=O)c1ccccc1` (centres undefined), the figures for the Percent Effect in assay [1] and in assay [2] were -2.27% and -0.947%, respectively.

For `O=C(C1CCOC1)N1C[C@H]2CN(Cc3nccs3)C[C@H]2C1` (some centres undefined), the figures for the Percent Effect in assay [1] and in assay [2] were -1.88% and 1.98%, respectively.

Consider `CC(C)N1CCCC2(CCN(C(=O)CCCn3ccnc3)C2)C1=O` (centres undefined), for which the Percent Effect in assay [1] was -5.64%; in assay [2], 15.9%.

Consider `Cc1nc(CN2CCCn3c(nc(Cn4ccnc4)cc3=O)C2)cs1`, for which the values for the Percent Effect in assay [1] and in assay [2] were 0.435% and -3.23%, respectively.

For the molecule `CNc1nc2c(s1)C(c1cccc(F)c1F)CC(=O)N2` (centres undefined), the values for the Percent Effect in assay [1] and in assay [2] were 34.5% and 3.28%, respectively.

Take `COc1ccc(CC(=O)N2CCCCC2Cn2cccn2)cc1OC` (centres undefined): the Percent Effect is -2.34% in assay [1] and -6.84% in assay [2].

`Cc1cnn(CC2CN(Cc3nccn3C)CCO2)c1` (centres undefined): the Percent Effect was -3.32% in assay [1] and 17.1% in assay [2].

With `COc1cc2nc3n(c(=O)c2cc1OC)CCN(C)CC3`, the Percent Effect in assay [1] was -1.59%; in assay [2], -7.54%.

Take `CCc1nc(CN2CCCC(NCc3ccc(C(N)=O)cc3)C2)no1` (centres undefined): the Percent Effect in assay [1] is -2.68%; in assay [2], -8.49%.

Regarding `CC(C(=O)NCCOc1cccc(Cl)c1)n1cncn1` (centres undefined), the Percent Effect in assay [1] was 4.65%; in assay [2], -10.9%.

Consider `O=C(Cc1cn2ccsc2n1)N1CCCC(n2cncn2)C1` (centres undefined), for which the results for the Percent Effect in assay [1] and in assay [2] were -0.0111% and -30%, respectively.

Take `c1cc2n(n1)CC(CNCc1ccc(OCC3CC3)nc1)CN2` (centres undefined): the Percent Effect in assay [1] is 0.395%; in assay [2] it was -66.4%.

As for `CC(O)CN1CCC(CNCc2ccccc2Br)CC1` (centres undefined), the Percent Effect in assay [1] was 1.21%; in assay [2], -20.4%.

With `COCCN1CCC(NCc2ccc(C#N)cc2)C1` (centres undefined), the Percent Effect in assay [1] was -2.03%; in assay [2], -49.3%.
